Results as given in the supplement of paper PMC9262897, “Low-cost anti-mycobacterial drug discovery using engineered E. coli” (Nature Communications, 2022).
Structures can show the parent of a compound that is named as a salt. ± gives the standard deviation of the averaged measurements.

Tests used:
Assay in all cases: growth (OD600 after 10 h); higher = more growth (less inhibition)
[1] = test system: E. coli TESEC Alr+ wild-type control; conditions: compound 0.1 mM; raw OD600 reference: median of DMSO wells 0.241, cell-free background 0.041
Method: (§1)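 TESEC Mtb Alr E. coli, or the Alr+ wild-type control, in 384-well plates with Prestwick library compounds at 0.1 mM and 1% DMSO, across arabinose induction levels of 1E3 to 1E7 nM. Growth is read as OD600 after 10 h at 37 °C in triplicate biological replicates.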

[2] = test system: E. coli TESEC Mtb Alr; conditions: compound 0.1 mM
Method: as §1

[3] = test system: E. coli TESEC Mtb Asd; conditions: compound 0.1 mM
Method: (§2)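 TESEC E. coli strains in which the native enzyme is deleted and replaced by arabinose-inducible Mtb Asd, DapB, CysH or TrpD, each grown in its selective medium. Strains were screened against the Prestwick library at 0.1 mM and 1% DMSO in 384-well format at low and high arabinose induction. Growth is read as OD600 after 10 h in triplicate.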

[4] = test system: E. coli TESEC Mtb DapB; conditions: compound 0.1 mM
Method: as §2

[5] = test system: E. coli TESEC Alr+ wild-type control; conditions: compound 0.1 mM; raw OD600 reference: median of DMSO wells 0.49, cell-free background 0.052
Method: (§3)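 TESEC Mtb Alr E. coli (ΔaraC ΔtolC ΔentC Δalr ΔdadX, arabinose-inducible Mtb Alr) or the Alr+ wild-type control strain, grown in defined M9-fructose medium without D-alanine in 96-well plates with Prestwick library compounds at 0.1 mM and 1% DMSO. Low Alr induction is 0.1 µM arabinose and high induction is 10 mM arabinose.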

[6] = test system: E. coli TESEC Mtb Alr; conditions: compound 0.1 mM; remark: listed apart in the source
Method: as §3

[7] = arabinose 1000 nM, raw OD600 reference: median of DMSO wells 0.294, cell-free background 0.041
[8] = arabinose 10000 nM, raw OD600 reference: median of DMSO wells 0.264, cell-free background 0.041
[9] = arabinose 100000 nM, raw OD600 reference: median of DMSO wells 0.201, cell-free background 0.041
[10] = arabinose 1000000 nM, raw OD600 reference: median of DMSO wells 0.193, cell-free background 0.041
[11] = arabinose 10000000 nM, raw OD600 reference: median of DMSO wells 0.146, cell-free background 0.041
[12] = arabinose induction (level): High, raw OD600 reference: median of DMSO wells 0.331, cell-free background 0.041
[13] = arabinose induction (level): Low, raw OD600 reference: median of DMSO wells 0.417, cell-free background 0.041
[14] = arabinose induction (level): High, raw OD600 reference: median of DMSO wells […], cell-free background 0.041
[15] = arabinose induction (level): Low, raw OD600 reference: median of DMSO wells 0.227, cell-free background 0.041
[16] = arabinose 100 nM, raw OD600 reference: median of DMSO wells 0.413, cell-free background 0.052
[17] = arabinose 10000000 nM, raw OD600 reference: median of DMSO wells […], cell-free background 0.052

SMILES	growth [1]	growth [2, 7]	growth [2, 8]	growth [2, 9]	growth [2, 10]	growth [2, 11]	growth [3, 12]	growth [3, 13]	growth [4, 14]	growth [4, 15]	growth [5]	growth [6, 16]	growth [6, 17]
C#CCN(C)Cc1ccccc1 [Pargyline hydrochloride]	0.25 ± 0.0048	0.291 ± 0.0091	0.278 ± 0.0057	0.206 ± 0.02	0.19 ± 0.0033	0.142 ± 0.0058	0.34 ± 0.035	0.429 ± 0.047	0.177 ± 0.0081	0.194 ± 0.0055	0.516 ± 0.11	0.412 ± 0.0092	0.357 ± 0.007
Cc1ccc(-c2cc(C(F)(F)F)nn2-c2ccc(S(N)(=O)=O)cc2)cc1 [Celecoxib]	0.0401 ± 0.00046	0.041 ± 0.0023	0.0401 ± 0.00091	0.0415 ± 0.0019	0.0418 ± 0.0037	0.04133 ± 0.00035	0.04733 ± 0.00047	0.0479 ± 0.00085	0.0473 ± 0.00055	0.0486 ± 0.0019	0.425 ± 0.11	0.308 ± 0.021	0.0533 ± 0.0036
CCCCC(CC)CN1CN(CC(CC)CCCC)CC(C)(N)C1 (stereo unspecified) [Hexetidine]	0.219 ± 0.015	0.259 ± 0.0085	0.309 ± 0.0098	0.228 ± 0.039	0.161 ± 0.014	0.187 ± 0.0073	0.309 ± 0.022	0.373 ± 0.059	0.218 ± 0.018	0.225 ± 0.033	0.0454 ± 0.00058	0.173 ± 0.21	0.0486 ± 0.0013
CN1C(C(=O)Nc2ccccn2)=C(O)c2sccc2S1(=O)=O [Tenoxicam]	0.195 ± 0.0081	0.238 ± 0.0097	0.223 ± 0.0086	0.212 ± 0.0097	0.152 ± 0.0064	0.139 ± 0.0027	0.281 ± 0.11	0.223 ± 0.01	0.185 ± 0.0085	0.18 ± 0.0088	0.493 ± 0.051	0.375 ± 0.05	0.277 ± 0.01
N=C(N)NCC1COC2(CCCCC2)O1 (stereo unspecified) [Guanadrel sulfate]	0.241 ± 0.0075	0.296 ± 0.0091	0.258 ± 0.0067	0.204 ± 0.017	0.183 ± 0.0022	0.138 ± 0.0046	0.363 ± 0.079	0.368 ± 0.036	0.22 ± 0.023	0.227 ± 0.039	0.635 ± 0.012	0.406 ± 0.013	0.324 ± 0.012
O=C(Oc1cccc2cccnc12)c1ccccc1 [Benzoxiquine]	0.222 ± 0.0051	0.264 ± 0.016	0.28 ± 0.0036	0.172 ± 0.014	0.198 ± 0.011	0.14 ± 0.01	0.316 ± 0.12	0.289 ± 0.017	0.182 ± 0.018	0.201 ± 0.015	0.505 ± 0.036	0.368 ± 0.016	0.281 ± 0.01
CC1(C)[C@H](C(=O)O)N2C(=O)C[C@H]2S1(=O)=O [Sulbactam]	0.241 ± 0.0052	0.305 ± 0.0083	0.263 ± 0.0075	0.244 ± 0.009	0.202 ± 0.015	0.165 ± 0.01	0.39 ± 0.029	0.438 ± 0.016	0.2 ± 0.006	0.225 ± 0.025	0.533 ± 0.06	0.409 ± 0.0061	0.361 ± 0.011
Clc1ccccc1CN1CCc2sccc2C1 [Ticlopidine hydrochloride]	0.0758 ± 0.011	0.0555 ± 0.015	0.0438 ± 0.0013	0.0705 ± 0.024	0.0437 ± 0.00091	0.0565 ± 0.0013	0.236 ± 0.03	0.323 ± 0.07	0.195 ± 0.0059	0.23 ± 0.029	0.429 ± 0.015	0.345 ± 0.085	0.06587 ± 0.00038
Cc1onc(-c2ccccc2)c1C(=O)N[C@@H]1C(=O)N2[C@@H]1SC(C)(C)[C@@H]2C(=O)O [Oxacillin sodium]	0.246 ± 0.017	0.298 ± 0.017	0.249 ± 0.012	0.198 ± 0.015	0.187 ± 0.0051	0.14 ± 0.0038	0.468 ± 0.036	0.477 ± 0.0063	0.192 ± 0.0086	0.243 ± 0.046	0.492 ± 0.054	0.421 ± 0.0073	0.362 ± 0.0089
Clc1ccc(COC(Cn2ccnc2)c2ccc(Cl)cc2Cl)c(Cl)c1 (stereo unspecified) [Miconazole]	0.0977 ± 0.098	0.201 ± 0.11	0.03953 ± 0.00021	0.0741 ± 0.0079	0.03923 ± 0.00025	0.141 ± 0.061	0.0471 ± 0.00055	0.0481 ± 0.0013	0.0949 ± 0.0049	0.134 ± 0.1	0.137 ± 0.03	0.051 ± 0.0039	0.083 ± 0.0044
CCc1cc(C(N)=S)ccn1 [Ethionamide]	0.243 ± 0.0035	0.294 ± 0.0077	0.262 ± 0.005	0.236 ± 0.036	0.184 ± 0.0033	0.144 ± 0.0028	0.299 ± 0.05	0.324 ± 0.1	0.206 ± 0.011	0.217 ± 0.027	0.583 ± 0.11	0.406 ± 0.0087	0.334 ± 0.02
CC(C)(O/N=C(\C(=O)N[C@@H]1C(=O)N2C(C(=O)[O-])=C(C[n+]3ccccc3)CS[C@H]12)c1csc(N)n1)C(=O)O [Ceftazidime pentahydrate]	0.0434 ± 0.00087	0.0435 ± 0.0041	0.0396 ± 0.0004	0.0423 ± 0.0036	0.0575 ± 0.00086	0.0674 ± 0.0023	0.113 ± 0.0029	0.0679 ± 0.011	0.167 ± 0.072	0.0547 ± 0.0049	0.0473 ± 0.00053	0.0467 ± 0.002	0.0727 ± 0.0092
Nc1ccc(O)c(C(=O)O)c1 [Mesalamine]	0.2446 ± 0.0018	0.287 ± 0.014	0.278 ± 0.0044	0.2 ± 0.011	0.21 ± 0.0038	0.144 ± 0.0074	0.339 ± 0.052	0.362 ± 0.061	0.195 ± 0.024	0.213 ± 0.021	0.554 ± 0.11	0.416 ± 0.0084	0.363 ± 0.011
CNC1(C)C2CCC(C2)C1(C)C (stereo unspecified) [Mecamylamine hydrochloride]	0.242 ± 0.006	0.307 ± 0.0084	0.293 ± 0.0071	0.214 ± 0.034	0.185 ± 0.016	0.156 ± 0.0054	0.266 ± 0.078	0.304 ± 0.093	0.187 ± 0.018	0.238 ± 0.012	0.462 ± 0.03	0.433 ± 0.0029	0.312 ± 0.02
CC(C(=O)O)c1cccc(C(=O)c2ccccc2)c1 (stereo unspecified) [Ketoprofen]	0.227 ± 0.0059	0.249 ± 0.014	0.271 ± 0.012	0.172 ± 0.012	0.191 ± 0.0088	0.145 ± 0.0059	0.247 ± 0.013	0.335 ± 0.038	0.184 ± 0.018	0.248 ± 0.058	0.533 ± 0.084	0.428 ± 0.018	0.36 ± 0.005
Nc1nc2c(ncn2COC(CO)CO)c(=O)[nH]1 [Ganciclovir]	0.236 ± 0.0046	0.283 ± 0.0092	0.2718 ± 0.0013	0.202 ± 0.023	0.183 ± 0.003	0.136 ± 0.0066	0.314 ± 0.011	0.411 ± 0.019	0.21 ± 0.023	0.245 ± 0.013	0.473 ± 0.057	0.417 ± 0.016	0.365 ± 0.0063
O=C(NCC(O)CO)c1c(I)c(C(=O)NCC(O)CO)c(I)c(N(CCO)C(=O)CO)c1I (stereo unspecified) [Ioversol]	0.257 ± 0.0068	0.308 ± 0.017	0.288 ± 0.013	0.208 ± 0.015	0.192 ± 0.0057	0.169 ± 0.0037	0.477 ± 0.014	0.46 ± 0.019	0.202 ± 0.015	0.256 ± 0.028	0.452 ± 0.008	0.408 ± 0.015	0.362 ± 0.017
